ATXN viability – cell viability loss in ATXN counter-screen; hit rate 0.49% among 400,000; S2 cells (HEK-293 line with an ATXN2-luciferase reporter) viability, CellTiter-Fluor protease fluorescence, 24 h; AID 651635; Potency, µM (series often up to 56.7 µM), hits mostly cytotoxic; further: potency means the concentration at half of the fitted maximal effect; nearly all actives have a fitted effect of over 40% in size
TGFb inhibitor – blocks TGF-b signaling; HepG2 CAGA-GFP TGF-b/SMAD3 reporter, GFP fluorescence, 18 h; TGF-beta stimulated, 500 pg/mL final; Potency, µM (titrated, usually from 46.1 µM), inactives show at the highest dose activity, negative = inhibition, usual class: inhibitors; hit rate 1.2% among 410,000; AID 588855; further: potency means the concentration at half of the fitted maximal effect; on the % scale 0 is the no-effect control and ±100 the full control effect; nearly all actives have a fitted effect of over 65% in size
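Using HEPG2 CAGA-GFP reporter cells at 1000 cells/well, we pinned test compounds, stimulated with recombinant TGF-beta (500 pg/mL final) and measured total well GFP after 18 h.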
ATXN2 expr inh – inhibitors of ATXN2 expression | hit rate 0.72% among 360,000 | Potency, µM (series often up to 57 µM), for the others: at the highest dose activity change, negative = inhibition, actives largely listed as inhibitors | HEK-293 ATXN2-luciferase reporter, luminescence, 24 h; further: potency means the concentration at half of the fitted maximal effect; on the % scale 0 is the no-effect control and ±100 the full control effect; nearly all actives have a fitted effect of over 55% in size
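qHTS (up to 57 uM final) was run with 24 h compound exposure of reporter cells at 37 °C. Each well was multiplexed: SteadyGlo luminescence measured ATXN2-luciferase expression after a fluorogenic Gly-Phe-AFC viability readout (25 uM final).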
IL-1B inflam inh – inhibitors of inflammasome signaling (IL-1 beta secretion). THP-1 LPS/ATP IL-1B secretion, AlphaLISA, 16 h; stronger effect = lower value. activity change, % at 57.5 µM. hit rate 4.7% among 360,000. AID 743279; in the data active means activity change below about -50%; inconclusive means mostly about -30% to -49%; further: on the % scale 0 is the no-effect control and ±100 the full control effect
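THP-1 cells pretreated 1 hr with compounds (up to 57.5 uM final), then stimulated with LPS (250 ng/mL final) plus ATP (1.25 mM final); secreted IL-1B measured by AlphaLISA after 16 hr, decreased signal indicating inhibition.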
HepG2 viability – kills HepG2 cells in TGF-b inhibitor counter-screen; HepG2 CAGA-GFP viability, ATP luminescence, 18 h; Potency, µM (doses to about 46.1 µM), inactives show top-dose activity change, negative = cytotoxicity, usual class: cytotoxic; hit rate 0.76% among 410,000; AID 588856; further: potency means the concentration at half of the fitted maximal effect
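CellTiter-Glo luminescence gave cytotoxicity after 18 hours at 37 degrees C. The cells were HepG2 CAGA-GFP in 1% FBS DMEM, stimulated with 500 pg/mL TGF-beta after compound addition. %Activity was normalised to no-cell wells (complete cell-killing) and DMSO (no toxicity), and curves were fitted and classified.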
The depositor's hits bear a star; i = inactive; u = inconclusive; x = not tested or not shown; [ ] = dose if it differs, or a comment. Compounds with a hit are over-represented: about 5.7% of the library has one in this group of screens. Unless noted, the call rests on the fitted dose curve; in most records, active means well fitted curve in the direction sought with a large enough effect; inconclusive means small, poorly fitted or top-dose-only effect, or another doubt; inactive means no such curve, though single readings can be large; an effect the other way counts as inactive or inconclusive.

SMILES	ATXN viability	TGFb inhibitor	ATXN2 expr inh	IL-1B inflam inh	HepG2 viability
O=C(CN1CCN(c2cccc(Cl)c2)CC1)NC1CCCc2ccccc21 (stereo unspecified)	i	-2%	0%	-73*	-1%
CC(=O)c1ccc(NC(=O)Nc2cccc(Cl)c2)cc1	i	-26%	66%	-96*	-48%
C[C@]12CC[C@@H]3c4ccc(O[C@@H]5O[C@H](C(=O)O)[C@@H](O)[C@H](O)[C@H]5O)cc4CC[C@H]3[C@@H]1C[C@@H](O)[C@@H]2O	i	5%	13%	0	-1%
O=S(=O)(c1ccccc1)N(CC(O)Cn1c2ccccc2c2ccccc21)c1ccccc1 (stereo unspecified)	u	u	u	-53*	-40%
CN(C)CCNc1ccc2nnn3c4ccc(O)cc4c(=O)c1c23	u	u	u	-53*	-14%
Cc1ccc(O)c(C(=O)/C=C/c2ccc3c(c2)OCCO3)c1	u	u	x	-52*	-40%
Cc1cccc(OCC(=O)N2CCc3ccccc3C2)c1C	i	13%	x	-8	-1%
C=CCN(CC=C)c1ccc(/C=C/c2ccnc3ccccc23)cc1	x	u	x	x	-39%
CCC(Oc1ccccc1)C(=O)Nc1cc(C)on1 (stereo unspecified)	i	1%	29%	14	-11%
C(=C\c1ccc2ccccc2n1)/c1ccc2ccccc2n1	x	13%	x	x	8%
COc1ccc(CNC(=O)c2ccc(N(C)S(=O)(=O)c3ccc(C)cc3)cc2)cc1	u	u	-18%	-1	-31%
Cc1ccc(NC(=O)NCc2cccnc2)cc1	i	6%	21%	-53*	-2%
O=[N+]([O-])c1ccc(CSc2ccc(S(=O)(=O)N3CCOCC3)cn2)cc1	i	-17%	-20%	-64*	2%
COc1cc2c(NC3CCN(C)CC3)nc(N3CCCN(C)CC3)nc2cc1OCC1CCCCN1 (stereo unspecified)	x	11µM*	x	x	-11%
O=C(c1ccccc1)c1ccccc1N1C(=O)C=CC1=O	x	u	u	-98*	-22%
CCCn1cc(S(=O)(=O)c2ccccc2)c(=O)c2cc(CC)ccc21	i	-4%	0%	-50*	-1%
CCc1nnc(NC(=O)CCS(=O)(=O)c2ccccc2)s1	i	u	54%	4	-10%
COc1ccc(NC(=O)c2nc(S(C)(=O)=O)ncc2N(Cc2ccc(C)cc2)Cc2ccco2)cc1Cl	i	-5%	6%	x	4%
Cc1ccc(C)c(N2CCN(S(=O)(=O)c3ccc4[nH]c5c(c4c3)CCCC5)CC2)c1	i	13µM*	-14%	x	-7%
c1ccc2c(c1)OCC(c1csc3ncnc(N4CCCC4)c13)O2 (stereo unspecified)	i	u	-5%	-7	-12%
O=C(Nc1ccc(OCC(F)(F)C(F)F)c(C(F)(F)F)c1)c1ccc(Cl)cc1	i	u	u	-104*	18µM*
Cc1csc2nc(COC(=O)c3ccc(NC(=O)c4ccccc4Br)cc3)cc(=O)n12	x	-29%	x	x	-17%
O=C1[C@H](Cc2ccccc2)NCC=CC[C@@H](c2ccc(Cl)cc2)N1Cc1ccc(Cl)cc1	x	u	u	-60*	-91%
Cc1ccc2c(CNCCc3ccco3)c(C(=O)O)n(Cc3ccc(F)cc3)c2c1	u	u	-14%	x	-18%
O=C(Nc1ccc2c(c1)OCO2)c1cccc2c1C(=O)N(Cc1cccnc1)C2	i	-16%	4%	u	-31%
SMILES	ATXN viability	TGFb inhibitor	ATXN2 expr inh	IL-1B inflam inh	HepG2 viability
COc1ccc(C=CC(=O)c2ccc3cc(OC)c(OC)cc3c2)cc1OC	x	u	x	-98*	-74%
COc1cccc(C2CNC3(CCCC(C)C3)c3[nH]c4ccccc4c32)c1OC (stereo unspecified)	11µM*	u	x	u	-49%
O=C(O)c1cc(-c2ccc3c(c2)OCCO3)n[nH]1	i	16%	-4%[11.3 µM]	22	15%
CC1(C)Cc2c(c(N3CCOCC3)nc3sc4c(NCc5ccccc5)nnnc4c23)CS1	i	19%	-29%	-21	-12%
Cc1ccc(NC(=O)c2cc(S(=O)(=O)NC3CCCCC3)ccc2F)cc1Cl	x	10µM*	x	x	10µM*
CN(C)c1nc2cc3c(cc2cc1CN(CC1CCCO1)C(=O)c1cccc(F)c1)OCO3 (stereo unspecified)	i	x	x	x	x
Cc1c(Cl)cccc1NC(=O)Cn1c(=O)n(Cc2ccco2)c(=O)c2sc3ccccc3c21	i	-12%	0%	x	2%
Cc1cc(OCC(=O)Nc2cc(-c3nc4ccccc4[nH]3)ccc2C)ccc1Cl	x	x	x	x	11µM*
Nc1ncnc(N)c1N=Nc1ccccc1	i	-23%	u	-60*	-42%
CCc1nc(Nc2ccc(O)cc2)c2oc3ccccc3c2n1	i	3%	-22%	-89*	-18%
Cc1ccc(Cn2c(/C=C/c3ccco3)nc3ccccc32)cc1	i	-2%	21%	-105*	-1%
O=C(Nc1ccc(Cl)cc1)c1cc(Br)ccc1OCC(=O)N1CCOCC1	i	-22%	-24%	-92*	-30%
CCO[C@@H]1OC(C(=O)N2CCN(Cc3ccc4c(c3)OCO4)CC2)=C[C@H](c2ccc3c(c2)OCO3)[C@H]1CCCO	i	1%	-12%	-26	-52%
NC(=O)CC(NC(=O)c1ccc(Br)cc1)c1ccc(N2CCN(c3ccccc3)CC2)c([N+](=O)[O-])c1 (stereo unspecified)	i	u	-14%	-29	-17%
COCCCNC(=O)CN1C(=O)c2c(c3ccccc3n2C)C1c1ccc(OC)cc1 (stereo unspecified)	x	-8%	x	x	9%
CCOc1ccc(CCN2C(=O)C(=O)N([C@@H](Cc3ccccc3)CN3CCC[C@H]3CN3C(=O)C(=O)NC[C@@H]3Cc3ccc(O)cc3)C[C@@H]2CC(C)C)cc1	u	x	-4%	-14	x
N#Cc1cccc(NC(=O)N2CCC(c3nc4c(nnn4Cc4cccc(Cl)c4)c(=O)[nH]3)CC2)c1	i	5%	-11%	-63*	-20%
CCCOc1ccc(/C=C/C(=O)Nc2ccc([N+](=O)[O-])cc2)cc1	u	0%	u	-87*	-10%
CCCCCn1c(=N)n(CC(O)COc2cccc(C)c2)c2ccccc21 (stereo unspecified)	20µM*	u	32µM*	x	-107%
